Gli-Sufu antag – Gli-Sufu pathway antagonists, primary screen, luciferase luminescence, Sufu-KO-LIGHT cells, uHTS | Sufu-KO-LIGHT fibroblasts, Gli luciferase reporter luminescence | inhibition, % at 5 µM | 0.74% of 340,000 active | AID 588413, 2011;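 active means inhibition above about 55%, limit read from the data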;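 further: 0% = DMSO-treated cells and 100% = wells with medium but no cells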
Beta apoptosis – inhibitors of cytokine-induced beta cell apoptosis, primary screen, luminescence; INS-1E cytokine-induced death, ATP luminescence, 48 h; percent of positive-control rescue, neutral wells zero; protection from apoptosis, % (concentration not given with the values); 0.8% of 300,000 active;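 active means Every replicate reaches about 75%, or at least half do and their mean reaches it too, limit read from the data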;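 further: 0% = cytokine-treated negative control wells and 100% = positive control rescue; higher means more ATP so stronger rescue from cytokine killing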
CSC inhib – cancer stem cell viability inhibitors, primary screen, luminescence. cancer stem cell-like cells viability. inhibition, % at 7.5 µM. 1.1% of 300,000 active; in the data active means inhibition above about 75%; tested in HMLE shEcad cells
697 NFkB inh – inhibitors of PMA/ionomycin-induced NF-kB reporter, 697 cells, primary screen, B-cell NF-kB inhibitor project, cell-based, luminescence, uHTS; inhibition, % at 4 µM; 0.33% of 330,000 active; 697 B-cell NF-kB luciferase reporter, 16 h; in the data active means inhibition above about 35%
Jurkat NFkB inh – inhibitors of induced NF-kB luciferase reporter, primary screen, TCR NF-kB activation inhibitor project, cell-based, luminescence, uHTS. inhibition, % at 4 µM. Jurkat, PMA/ionomycin-induced NF-kB luciferase reporter. AID 435003, 2010. 0.53% of 330,000 active; in the data active means inhibition above about 50%
Mdm2-MdmX inh – inhibitors of human Mdm2-MdmX association, primary screen, cell-based, luminescence, split luciferase, SaOS-2, uHTS; Protein Mdm4 (Homo sapiens) + E3 ubiquitin-protein ligase Mdm2 (Homo sapiens), …; SaOS-2 split-luciferase Mdm2/MdmX complementation; inhibition, % at 8 µM; 3% of 330,000 active;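 active means inhibition of at least 50% at 8 µM in the primary screen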
Mdm2 MdmX conf – Mdm2-MdmX complex disruptors, retested hits, confirmation, luminescence, single concentration. shares compounds with Mdm2-MdmX inh. Mdm2-MdmX binding, luminescent assay. inhibition, % at 8 µM. 55% of 10,000 active. AID 489028, 2010; in the data active means inhibition above about 40%
FLuc counter – full-length luciferase signal inhibition, confirmation, counter-screen for Mdm2/MdmX interaction inhibitor project, cell-based, single concentration, SaOS-2; shares compounds with Mdm2-MdmX inh; SaOS-2 full-length luciferase counterscreen, luminescence; inhibition, % at 8 µM; 77% of 6,200 active; AID 504607, 2011;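 active means mean inhibition at 8 µM reaching about 37%, which flags the compound as non-specific, limit read from the data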;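 further: p53-null SaOS-2 cells with luciferase driven by a doxycycline-inducible promoter; compound on cells about two nights before reading with doxycycline added after day one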
Active calls of the source: *; x = no result given. Rows were chosen to be rich in hits. Some 4.5% of all compounds tested hit in one or more screens of this group.

SMILES | Gli-Sufu antag | Beta apoptosis | CSC inhib | 697 NFkB inh | Jurkat NFkB inh | Mdm2-MdmX inh | Mdm2 MdmX conf | FLuc counter
CCCCOc1ccc(C(=O)NNC(=O)c2cnccn2)cc1OC | -24.1 | 30.0 | -3.2 | 13.4 | -0.3 | 44.6 | x | x
CCCCNc1ccc(C(CC(N)=O)NC(=O)Cc2ccc(Br)cc2)cc1[N+](=O)[O-] (stereo not drawn) | 2.5 | -11.0 | 7.0 | -2.8 | 29.5 | 86.6* | 60.2* | 53.1*
CCOC(=O)c1c(C)oc2c1c(C(c1cccnc1)N1CCOCC1)c(O)c1ccccc12 (stereo not drawn) | -1.6 | -21.4 | 82.9* | -52.1 | -70.3 | 75.6* | -231.5 | x
CC(C)(C)n1nnnc1C(c1ccccn1)N(Cc1ccccc1)Cc1ccc(Cl)cc1 (stereo not drawn) | 16.9 | x | -16.6 | -15.6 | -16.0 | 59.9* | 8.0 | x
COc1ccc(NC(=O)c2cnn(-c3ccccc3)c2C)cc1 | -83.5 | -3.2 | 25.4 | -141.4 | -128.8 | -97.2 | x | x
CNC[C@@H](C)NC[C@@H](Cc1ccccc1)NCCc1ccccc1 | 5.0 | 4.4 | 27.4 | 6.0 | 1.5 | 68.7* | 35.6 | x
COc1cc2cc(-c3ccc(O)cc3O)nc(C)c2cc1OC | 35.2 | 7.2 | 23.3 | 34.3 | -10.9 | 83.5* | 53.3* | 52.9*
CC(C)Cc1nnc(NC(=O)c2cc([N+](=O)[O-])ccc2N2CCOCC2)s1 | -15.1 | 4.4 | -0.6 | -12.3 | -4.0 | 1.3 | x | x
Cc1nc(C(=O)Nc2ccccc2Cl)cc2c1[nH]c1ccccc12 | -4.4 | 13.1 | 6.2 | 12.4 | -37.3 | 80.1* | 57.1* | 56.1*
COc1ccc(CC(=O)Nc2nn(C)c3nc4c(C)cccc4cc23)cc1 | -8.5 | 2.2 | -4.5 | 7.6 | -3.1 | 27.6 | x | x
CCCn1c(N)c(C(=O)CN(C)CC(=O)Nc2c(Cl)cccc2Cl)c(=O)[nH]c1=O | -5.9 | 10.2 | 6.9 | -3.9 | -12.8 | 18.9 | x | x
O=C(/C=C/c1ccccc1)c1ccc2c(c1)OCO2 | -8.2 | -0.4 | 9.0 | -25.2 | -42.7 | -1.4 | x | x
CCCCCCCCCC(=O)N[C@@H]1c2cc(OC)c(OC)cc2C[C@H]1OCc1ccccc1 | -3.6 | x | x | -79.0 | x | 89.4* | 69.2* | 35.8
CC1CCCN(CCCNC(=O)c2ccc3c(c2)N(Cc2ccccc2F)C(=O)c2ccccc2S3(=O)=O)C1 (stereo not drawn) | 18.6 | -0.3 | -0.6 | -10.5 | -9.9 | 64.3* | 33.9 | 50.9*
Oc1c(CN2CCCCC2)cc(COCc2ccccc2)c2cccnc12 | 92.3* | 39.5 | 0.0 | -32.9 | 7.9 | 51.7* | 49.0* | 43.8*
COc1ccccc1C(=O)Nc1c(C(=O)N(CCN(C)C)Cc2ccco2)oc2ccccc12 | 23.4 | 11.2 | 7.5 | 13.8 | 2.0 | 62.3* | 27.0 | x
COc1cc(O)cc2cc3c(c(O)c12)C(=O)CC(C)(O)O3 (stereo not drawn) | -13.6 | x | -1.1 | -8.9 | -9.5 | 56.9* | 52.5* | 60.3*
CCC(/C=C1\Sc2ccc(OC)cc2N1CCO)=C\c1sc2ccc(OC)cc2[n+]1CCO | 49.0 | 43.4 | 10.6 | 1.5 | -0.7 | 72.4* | 21.8 | x
CCCCCCCCCCC[N+](C)(C)CC/C=C1/c2ccccc2Sc2ccc(Cl)cc21 | 25.8 | 98.0* | 58.9 | 3.1 | 5.1 | 77.8* | 68.6* | 28.6
COc1ccc(CNC(=O)COc2ccc(C(=O)c3ccc(F)cc3)cc2)cc1 | -4.8 | -2.8 | 58.5 | 13.6 | 21.6 | 60.9* | 46.9* | 88.9*
Cc1ccc(C(=O)N/C(=C\c2ccc(Cl)cc2)C(=O)NCCN2CCOCC2)cc1 | -12.0 | -1.1 | x | 3.4 | 2.2 | 12.1 | x | x
CC(=O)N/C(=N/c1nc(C)cc(C)n1)Nc1ccc(NC(C)=O)cc1 | -0.5 | 1.8 | -16.4 | 12.9 | -17.6 | 24.9 | x | x
CCOc1ccc(NC(=O)CN(C)C(=O)c2cc(-c3ccc(OC)cc3)nc3ccccc23)cc1OCC | 2.9 | 5.2 | -8.4 | 20.9 | 21.4 | 70.7* | 46.1* | 74.8*
CC(Sc1nnc(C2CC2)n1C1CC1)C(=O)Nc1cccc(S(=O)(=O)N2CCOCC2)c1 (stereo not drawn) | 5.6 | -2.8 | -4.2 | 12.9 | -4.1 | 22.1 | x | x
O=C(CCC(=O)N1CCOc2ccc(Cl)cc21)NCCCN1CCN(c2ccccc2F)CC1 | 13.2 | 7.6 | 13.7 | -2.7 | -8.4 | 48.4 | x | x
SMILES | Gli-Sufu antag | Beta apoptosis | CSC inhib | 697 NFkB inh | Jurkat NFkB inh | Mdm2-MdmX inh | Mdm2 MdmX conf | FLuc counter
CN(c1ccc(F)cc1)S(=O)(=O)c1ccc(Cl)c(C(=O)NC2(C)CCS(=O)(=O)C2)c1 (stereo not drawn) | -1.3 | -1.9 | -8.4 | 13.9 | -5.2 | 9.3 | x | x
CC(=O)N1CC(=O)N=C1SCC(=O)Nc1nc(-c2ccccc2)c(-c2ccccc2)s1 | 2.2 | x | 33.2 | 22.6 | 2.0 | 57.1* | 9.9 | x
COc1ccc(NS(=O)(=O)c2cccc(C(=O)O)c2)cc1S(=O)(=O)N1CCOCC1 | 6.1 | -6.4 | -0.3 | 8.3 | 10.7 | -11.0 | x | x
O=C(Nc1ccc(NC(=O)c2ccc(Cl)cc2Cl)cc1)c1cccs1 | -3.9 | 3.0 | 2.0 | 24.1 | -16.1 | 71.7* | 21.6 | x
COc1ccc([C@H]2CC(=O)C=C(c3cc(OC)ccc3OC)C2)cc1 | 6.1 | 5.2 | 53.0 | -23.4 | 43.6 | 50.7* | 51.4* | 53.8*
O=C(Nc1cccnc1)C1CC(=O)N(c2ccc(F)cc2)C1 (stereo not drawn) | 8.8 | -4.9 | -14.4 | -0.2 | 5.2 | -33.8 | x | x
COc1ccc(N2CC(C(=O)N3CCN(S(=O)(=O)c4ccc(F)c(F)c4)CC3)CC2=O)c(OC)c1 (stereo not drawn) | 1.9 | x | x | x | x | x | x | x
Cc1cccc(NC(=O)CCC2CCN(C(=O)c3ccc(C)s3)CC2)c1 | 14.2 | 3.2 | 14.8 | 10.1 | 2.0 | 16.5 | x | x
O=C(COC(=O)/C=C/c1cccc(Cl)c1Cl)Nc1ccc2[nH]c(=O)[nH]c2c1 | -9.1 | -3.9 | x | -10.1 | -4.0 | 2.0 | x | x
CCCCn1c(=N)n(CC(=O)c2ccc(Br)s2)c2ccccc21 | 8.3 | 82.9* | 35.7 | -11.6 | 12.2 | 96.6* | 59.4* | 52.8*
COc1ccc2nc(C)cc(Nc3ccccc3O)c2c1 | 10.5 | 22.4 | 11.1 | 23.2 | 16.8 | 13.2 | x | x
CCOc1cc(CNC2CCCC2)cc(Cl)c1OCc1ccccc1 | 3.3 | 17.0 | x | -6.4 | -4.8 | 51.9* | 26.1 | x
O=C(Nc1cccnc1)Nc1cc(Cl)cc(Cl)c1 | -4.6 | 20.2 | 35.9 | 18.5 | 4.0 | 50.2* | 6.0 | x
O=C(NCc1ccc(F)cc1)c1cccc(S(=O)(=O)N2CCOCC2)c1 | 3.4 | 2.3 | -13.1 | 20.3 | 0.5 | -4.9 | x | x

Source: PubChem BioAssay (several laboratories)
